Reference: PMC7862700, “An all-to-all approach to the identification of sequence-specific readers for epigenetic DNA modifications on cytosine”

Experiments:
Assay in all cases: DAPPL (digital affinity profiling via proximity ligation, sequencing); 10 mM Tris-HCl pH 7.5, 50 mM NaCl, 1 mM DTT, 4% glycerol, room temperature, 30 min; GST-TFs on glutathione beads, 16-mer random dsDNA library, 0.1% formaldehyde crosslink after washing; high values mean tight binding
FEV = biological target: T1, FEV (Homo sapiens, UniProt Q99581 1-238); conditions: protein: recombinant; tags: N-terminal GST; dsDNA, one strand shown
T1 sequence: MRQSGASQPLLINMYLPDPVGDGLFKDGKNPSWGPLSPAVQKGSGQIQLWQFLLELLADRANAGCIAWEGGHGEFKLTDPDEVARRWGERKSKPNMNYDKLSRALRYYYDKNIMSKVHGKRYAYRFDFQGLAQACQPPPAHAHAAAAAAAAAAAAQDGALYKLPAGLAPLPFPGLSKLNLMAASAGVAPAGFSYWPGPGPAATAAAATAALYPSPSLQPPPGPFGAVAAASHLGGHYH
Outline: (§1)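 Sequencing on an Illumina NextSeq500 followed washing, crosslinking with 0.1% formaldehyde, proximity ligation (BsaI/T4 ligase, 1 h, 37 °C) and PCR amplification of pools that had been incubated for 30 min at room temperature with 200 nmole of a random double-stranded 16-mer DNA library in Tris/NaCl/DTT/glycerol buffer. Each pool held DNA-barcoded human transcription factors, expressed in yeast as GST fusions and captured on glutathione beads, plus a tag-only sample. Binding signal is a hexamer's read frequency for a factor divided by its frequency in the tag-only sample.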

ETV5 = ETV5 (Homo sapiens, UniProt P41161 1-510); conditions: protein: recombinant; tags: N-terminal GST; dsDNA, one strand shown
ETV5, sequence (P41161 whole entry): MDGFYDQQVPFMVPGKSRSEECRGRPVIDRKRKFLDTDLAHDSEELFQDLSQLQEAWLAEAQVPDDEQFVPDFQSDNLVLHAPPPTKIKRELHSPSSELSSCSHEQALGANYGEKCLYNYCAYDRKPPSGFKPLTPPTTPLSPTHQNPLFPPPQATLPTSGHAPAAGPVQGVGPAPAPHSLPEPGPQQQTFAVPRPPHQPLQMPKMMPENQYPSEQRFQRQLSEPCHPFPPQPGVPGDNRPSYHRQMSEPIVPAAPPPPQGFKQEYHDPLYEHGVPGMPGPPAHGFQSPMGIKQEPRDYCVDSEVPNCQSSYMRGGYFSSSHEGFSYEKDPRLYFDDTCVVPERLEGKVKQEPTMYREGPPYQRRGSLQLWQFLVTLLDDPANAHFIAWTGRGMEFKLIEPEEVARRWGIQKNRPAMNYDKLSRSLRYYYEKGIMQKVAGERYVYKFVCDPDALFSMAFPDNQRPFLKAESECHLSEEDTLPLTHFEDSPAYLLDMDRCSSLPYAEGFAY
Outline: as §1

HSF1 = HSF1 (Homo sapiens, UniProt Q00613 1-529); conditions: protein: recombinant; tags: N-terminal GST; chain copies: 3; dsDNA, one strand shown
HSF1, sequence (Q00613 whole entry): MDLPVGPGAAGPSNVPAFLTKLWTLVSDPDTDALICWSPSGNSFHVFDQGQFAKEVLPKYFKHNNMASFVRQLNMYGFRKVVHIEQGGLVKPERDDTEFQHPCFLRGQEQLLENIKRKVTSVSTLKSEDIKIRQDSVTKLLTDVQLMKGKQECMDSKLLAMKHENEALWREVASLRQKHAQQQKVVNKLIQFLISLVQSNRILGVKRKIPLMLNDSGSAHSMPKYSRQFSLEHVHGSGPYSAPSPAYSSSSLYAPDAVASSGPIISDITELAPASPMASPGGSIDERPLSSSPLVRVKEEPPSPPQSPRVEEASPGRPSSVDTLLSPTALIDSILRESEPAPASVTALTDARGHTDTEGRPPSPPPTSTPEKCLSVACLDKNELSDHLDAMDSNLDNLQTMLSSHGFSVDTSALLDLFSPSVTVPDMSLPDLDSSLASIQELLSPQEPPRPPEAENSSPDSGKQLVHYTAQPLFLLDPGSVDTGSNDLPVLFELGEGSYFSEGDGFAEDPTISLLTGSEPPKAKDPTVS
Outline: as §1

SPIC = biological target: T2, SPIC (Homo sapiens, UniProt Q8N5J4 1-248); conditions: protein: recombinant; tags: N-terminal GST; dsDNA, one strand shown
T2 sequence: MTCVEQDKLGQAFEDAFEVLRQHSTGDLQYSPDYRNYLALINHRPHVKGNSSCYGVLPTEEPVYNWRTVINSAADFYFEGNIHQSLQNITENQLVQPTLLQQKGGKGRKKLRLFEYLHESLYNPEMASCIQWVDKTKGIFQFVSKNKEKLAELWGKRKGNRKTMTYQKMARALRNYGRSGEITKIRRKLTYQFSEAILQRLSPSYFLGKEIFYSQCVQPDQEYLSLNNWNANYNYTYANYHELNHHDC
Outline: as §1

ELF4 = ELF4 (Homo sapiens, UniProt Q99607 1-663); conditions: protein: recombinant; tags: N-terminal GST; dsDNA, one strand shown
ELF4, sequence (Q99607 whole entry): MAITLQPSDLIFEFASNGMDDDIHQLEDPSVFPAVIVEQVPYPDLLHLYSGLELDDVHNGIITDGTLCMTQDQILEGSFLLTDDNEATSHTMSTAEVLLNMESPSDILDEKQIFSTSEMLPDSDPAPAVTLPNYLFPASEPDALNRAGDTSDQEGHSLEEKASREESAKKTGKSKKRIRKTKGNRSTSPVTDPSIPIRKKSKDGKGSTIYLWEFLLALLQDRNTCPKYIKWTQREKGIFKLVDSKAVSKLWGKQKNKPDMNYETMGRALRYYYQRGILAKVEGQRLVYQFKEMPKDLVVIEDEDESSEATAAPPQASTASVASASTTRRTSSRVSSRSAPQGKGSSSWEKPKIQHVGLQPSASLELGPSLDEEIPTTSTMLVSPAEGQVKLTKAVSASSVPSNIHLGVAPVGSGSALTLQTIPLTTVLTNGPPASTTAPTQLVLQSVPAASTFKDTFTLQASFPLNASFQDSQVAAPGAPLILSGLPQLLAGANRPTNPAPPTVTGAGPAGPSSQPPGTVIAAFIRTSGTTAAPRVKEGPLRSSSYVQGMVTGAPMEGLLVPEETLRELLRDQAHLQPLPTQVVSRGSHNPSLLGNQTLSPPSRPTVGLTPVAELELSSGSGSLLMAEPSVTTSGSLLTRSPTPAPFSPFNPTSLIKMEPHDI
Outline: as §1

ELK4 = biological target: T3, ELK4 (Homo sapiens, UniProt P28324-2 1-405); conditions: protein: recombinant; tags: N-terminal GST; dsDNA, one strand shown
T3 sequence: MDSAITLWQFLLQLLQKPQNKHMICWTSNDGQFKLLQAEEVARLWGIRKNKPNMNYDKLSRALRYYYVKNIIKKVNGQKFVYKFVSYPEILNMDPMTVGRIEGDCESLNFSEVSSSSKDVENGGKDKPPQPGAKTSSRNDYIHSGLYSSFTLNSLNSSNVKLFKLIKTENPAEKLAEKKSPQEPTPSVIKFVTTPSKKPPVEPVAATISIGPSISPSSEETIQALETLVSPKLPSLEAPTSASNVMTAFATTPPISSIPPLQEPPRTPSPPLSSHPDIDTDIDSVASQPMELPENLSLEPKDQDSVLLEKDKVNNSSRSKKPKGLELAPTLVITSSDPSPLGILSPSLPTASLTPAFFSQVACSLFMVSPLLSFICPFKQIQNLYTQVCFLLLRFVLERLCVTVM
Outline: as §1

ETV2 = biological target: T4, ETV2 (Homo sapiens, UniProt O00321 1-342); conditions: protein: recombinant; tags: N-terminal GST; dsDNA, one strand shown
T4 sequence: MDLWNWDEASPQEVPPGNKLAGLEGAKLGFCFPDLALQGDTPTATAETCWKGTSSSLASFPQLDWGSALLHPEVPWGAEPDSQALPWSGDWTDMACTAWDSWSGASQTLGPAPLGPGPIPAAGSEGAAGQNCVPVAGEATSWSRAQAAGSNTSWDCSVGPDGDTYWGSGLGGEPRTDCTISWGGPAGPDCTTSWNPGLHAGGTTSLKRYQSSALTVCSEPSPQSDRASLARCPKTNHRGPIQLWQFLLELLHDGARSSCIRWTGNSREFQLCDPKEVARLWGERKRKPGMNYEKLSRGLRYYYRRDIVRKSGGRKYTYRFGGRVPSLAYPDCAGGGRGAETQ
Outline: as §1

ELF3 = biological target: T5, ELF3 (Homo sapiens, UniProt P78545 1-371); conditions: protein: recombinant; tags: N-terminal GST; dsDNA, one strand shown
T5 sequence: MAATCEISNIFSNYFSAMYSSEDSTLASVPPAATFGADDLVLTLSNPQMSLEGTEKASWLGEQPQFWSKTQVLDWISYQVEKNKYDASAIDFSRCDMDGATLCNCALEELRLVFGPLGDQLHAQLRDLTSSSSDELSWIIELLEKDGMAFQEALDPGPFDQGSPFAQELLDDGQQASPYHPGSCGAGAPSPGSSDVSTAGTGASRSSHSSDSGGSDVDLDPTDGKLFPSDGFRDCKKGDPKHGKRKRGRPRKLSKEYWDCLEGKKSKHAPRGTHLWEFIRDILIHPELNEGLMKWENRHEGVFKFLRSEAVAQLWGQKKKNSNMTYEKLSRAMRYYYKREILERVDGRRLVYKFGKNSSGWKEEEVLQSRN
Outline: as §1

ETV1 = ETV1 (Homo sapiens, UniProt P50549 1-477); conditions: protein: recombinant; tags: N-terminal GST; dsDNA, one strand shown
ETV1, sequence (P50549 whole entry): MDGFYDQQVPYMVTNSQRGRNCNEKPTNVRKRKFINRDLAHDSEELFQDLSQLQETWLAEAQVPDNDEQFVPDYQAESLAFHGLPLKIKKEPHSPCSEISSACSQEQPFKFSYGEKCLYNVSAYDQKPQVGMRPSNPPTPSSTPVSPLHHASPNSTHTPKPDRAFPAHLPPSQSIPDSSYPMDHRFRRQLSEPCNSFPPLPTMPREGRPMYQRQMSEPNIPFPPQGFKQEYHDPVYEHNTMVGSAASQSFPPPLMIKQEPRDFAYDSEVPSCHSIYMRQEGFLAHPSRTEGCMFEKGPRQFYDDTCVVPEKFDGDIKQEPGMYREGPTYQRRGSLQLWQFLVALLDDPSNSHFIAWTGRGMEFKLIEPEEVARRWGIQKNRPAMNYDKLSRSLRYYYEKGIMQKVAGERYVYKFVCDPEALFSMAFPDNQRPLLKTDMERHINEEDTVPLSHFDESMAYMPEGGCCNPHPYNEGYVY
Outline: as §1

ERF = biological target: T6, ERF (Homo sapiens, UniProt P50548 1-548); conditions: protein: recombinant; tags: N-terminal GST; dsDNA, one strand shown
T6 sequence: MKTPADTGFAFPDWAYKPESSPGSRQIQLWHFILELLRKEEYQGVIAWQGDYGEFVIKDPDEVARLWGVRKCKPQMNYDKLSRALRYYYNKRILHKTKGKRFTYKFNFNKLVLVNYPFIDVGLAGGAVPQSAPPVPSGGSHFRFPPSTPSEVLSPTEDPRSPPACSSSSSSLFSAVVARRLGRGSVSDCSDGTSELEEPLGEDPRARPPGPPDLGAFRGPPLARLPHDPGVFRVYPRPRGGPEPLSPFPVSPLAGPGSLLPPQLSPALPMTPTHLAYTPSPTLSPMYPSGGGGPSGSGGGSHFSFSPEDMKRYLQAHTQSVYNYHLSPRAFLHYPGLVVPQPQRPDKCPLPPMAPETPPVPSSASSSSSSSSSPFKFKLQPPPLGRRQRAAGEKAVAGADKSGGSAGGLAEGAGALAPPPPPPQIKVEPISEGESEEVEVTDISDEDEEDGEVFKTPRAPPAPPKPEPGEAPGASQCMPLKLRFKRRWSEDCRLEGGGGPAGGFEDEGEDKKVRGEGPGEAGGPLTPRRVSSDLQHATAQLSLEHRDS
Outline: as §1

ETV3L = biological target: T7, ETV3L (Homo sapiens, UniProt Q6ZN32 1-361); conditions: protein: recombinant; tags: N-terminal GST; dsDNA, one strand shown
T7 sequence: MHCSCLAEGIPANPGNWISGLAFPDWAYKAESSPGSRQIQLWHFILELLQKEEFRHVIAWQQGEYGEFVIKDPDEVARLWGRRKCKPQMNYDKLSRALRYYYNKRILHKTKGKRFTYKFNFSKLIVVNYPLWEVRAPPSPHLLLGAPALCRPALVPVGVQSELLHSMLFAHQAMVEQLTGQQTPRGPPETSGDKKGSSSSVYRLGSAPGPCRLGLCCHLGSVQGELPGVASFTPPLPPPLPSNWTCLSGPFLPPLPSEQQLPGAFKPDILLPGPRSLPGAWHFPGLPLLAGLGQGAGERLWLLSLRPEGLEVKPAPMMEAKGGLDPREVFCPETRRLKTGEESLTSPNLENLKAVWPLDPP
Outline: as §1

ETS2 = biological target: T8, ETS2 (Homo sapiens, UniProt P15036 1-469); conditions: protein: recombinant; tags: N-terminal GST; dsDNA, one strand shown
T8 sequence: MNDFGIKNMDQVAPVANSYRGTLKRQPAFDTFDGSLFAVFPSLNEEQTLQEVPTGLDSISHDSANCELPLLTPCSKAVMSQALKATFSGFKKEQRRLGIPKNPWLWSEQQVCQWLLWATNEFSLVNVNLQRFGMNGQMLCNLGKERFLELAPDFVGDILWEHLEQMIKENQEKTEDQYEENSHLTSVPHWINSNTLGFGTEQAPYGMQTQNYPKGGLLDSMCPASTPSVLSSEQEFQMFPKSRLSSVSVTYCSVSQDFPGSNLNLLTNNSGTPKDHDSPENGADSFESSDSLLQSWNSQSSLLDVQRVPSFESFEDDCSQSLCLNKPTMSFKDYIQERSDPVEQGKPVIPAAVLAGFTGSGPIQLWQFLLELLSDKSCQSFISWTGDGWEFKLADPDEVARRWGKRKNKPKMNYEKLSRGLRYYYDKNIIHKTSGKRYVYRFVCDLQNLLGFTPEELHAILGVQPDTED
Outline: as §1

SPDEF = biological target: T9, SPDEF (Homo sapiens, UniProt O95238 1-335); conditions: protein: recombinant; tags: N-terminal GST; dsDNA, one strand shown
T9 sequence: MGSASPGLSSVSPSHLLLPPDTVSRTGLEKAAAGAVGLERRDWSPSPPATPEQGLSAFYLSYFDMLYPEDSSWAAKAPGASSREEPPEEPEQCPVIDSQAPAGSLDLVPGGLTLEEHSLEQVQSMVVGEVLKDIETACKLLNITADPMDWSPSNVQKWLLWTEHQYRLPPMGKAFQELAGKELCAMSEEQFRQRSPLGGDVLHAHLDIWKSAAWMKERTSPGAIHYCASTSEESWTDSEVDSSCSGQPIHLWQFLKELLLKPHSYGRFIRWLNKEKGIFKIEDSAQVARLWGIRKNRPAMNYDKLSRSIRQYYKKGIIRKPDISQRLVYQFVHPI
Outline: as §1

ETV7 = biological target: T10, ETV7 (Homo sapiens, UniProt Q9Y603 1-341); conditions: protein: recombinant; tags: N-terminal GST; dsDNA, one strand shown
T10 sequence: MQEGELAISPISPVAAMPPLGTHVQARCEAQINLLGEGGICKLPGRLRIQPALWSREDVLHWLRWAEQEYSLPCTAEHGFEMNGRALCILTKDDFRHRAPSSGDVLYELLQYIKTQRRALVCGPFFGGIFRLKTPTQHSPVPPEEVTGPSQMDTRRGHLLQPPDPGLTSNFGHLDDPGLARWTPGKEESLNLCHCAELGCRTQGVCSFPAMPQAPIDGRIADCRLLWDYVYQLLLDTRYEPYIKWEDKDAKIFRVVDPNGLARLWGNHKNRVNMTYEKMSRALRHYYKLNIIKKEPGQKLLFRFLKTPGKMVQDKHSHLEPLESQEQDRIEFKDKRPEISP
Outline: as §1

ELF5 = biological target: T11, ELF5 (Homo sapiens, UniProt Q9UKW6-2 1-255); conditions: protein: recombinant; tags: N-terminal GST; dsDNA, one strand shown
T11 sequence: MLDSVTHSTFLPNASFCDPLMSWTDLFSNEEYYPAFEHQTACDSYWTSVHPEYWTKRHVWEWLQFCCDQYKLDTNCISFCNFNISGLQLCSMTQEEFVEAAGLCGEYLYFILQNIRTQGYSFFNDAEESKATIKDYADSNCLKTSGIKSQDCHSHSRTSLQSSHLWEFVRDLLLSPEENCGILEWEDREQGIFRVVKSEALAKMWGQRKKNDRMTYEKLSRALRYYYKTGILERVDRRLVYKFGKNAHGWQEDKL
Outline: as §1

ETV3 = biological target: T12, ETV3 (Homo sapiens, UniProt P41162-2 1-143); conditions: protein: recombinant; tags: N-terminal GST; dsDNA, one strand shown
T12 sequence: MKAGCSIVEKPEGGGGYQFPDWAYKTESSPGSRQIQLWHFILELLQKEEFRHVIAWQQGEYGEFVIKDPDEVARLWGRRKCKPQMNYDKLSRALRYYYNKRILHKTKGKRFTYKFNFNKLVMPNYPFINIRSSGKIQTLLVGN
Outline: as §1

ETV6 = ETV6 (Homo sapiens, UniProt P41212 1-452); conditions: protein: recombinant; tags: N-terminal GST; dsDNA, one strand shown
ETV6, sequence (P41212 whole entry): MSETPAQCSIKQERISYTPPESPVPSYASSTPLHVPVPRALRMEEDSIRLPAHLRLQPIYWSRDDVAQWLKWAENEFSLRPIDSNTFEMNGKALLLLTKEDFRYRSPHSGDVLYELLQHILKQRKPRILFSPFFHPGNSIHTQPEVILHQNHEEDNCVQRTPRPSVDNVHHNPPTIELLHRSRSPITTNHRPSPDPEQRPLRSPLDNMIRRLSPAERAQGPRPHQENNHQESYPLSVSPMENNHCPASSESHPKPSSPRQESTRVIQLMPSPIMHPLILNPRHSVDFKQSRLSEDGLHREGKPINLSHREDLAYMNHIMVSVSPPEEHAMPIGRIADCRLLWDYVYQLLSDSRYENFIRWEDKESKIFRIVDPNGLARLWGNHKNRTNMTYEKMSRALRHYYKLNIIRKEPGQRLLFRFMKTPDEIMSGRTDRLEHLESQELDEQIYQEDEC
Outline: as §1

GCTATG
binding signal (FEV): 1.15 fold enrichment (6-mer frequency, TF over GST control) | binding signal (ETV5): 1.13 fold enrichment (6-mer frequency, TF over GST control) | binding signal (HSF1): 1.07 fold enrichment (6-mer frequency, TF over GST control) | binding signal (SPIC): 1.22 fold enrichment (6-mer frequency, TF over GST control) | binding signal (ELF4): 1.08 fold enrichment (6-mer frequency, TF over GST control) | binding signal (ELK4): 1.15 fold enrichment (6-mer frequency, TF over GST control) | binding signal (ETV2): 1.38 fold enrichment (6-mer frequency, TF over GST control) | binding signal (ELF3): 1.18 fold enrichment (6-mer frequency, TF over GST control) | binding signal (ETV1): 1.17 fold enrichment (6-mer frequency, TF over GST control) | binding signal (ERF): 1.26 fold enrichment (6-mer frequency, TF over GST control) | binding signal (ETV3L): 1.16 fold enrichment (6-mer frequency, TF over GST control) | binding signal (ETS2): 1.26 fold enrichment (6-mer frequency, TF over GST control) | binding signal (SPDEF): 1.23 fold enrichment (6-mer frequency, TF over GST control) | binding signal (ETV7): 1.3 fold enrichment (6-mer frequency, TF over GST control) | binding signal (ELF5): 1.14 fold enrichment (6-mer frequency, TF over GST control) | binding signal (ETV3): 1.23 fold enrichment (6-mer frequency, TF over GST control) | binding signal (ETV6): 1.1 fold enrichment (6-mer frequency, TF over GST control)
